In all, about 6,200 compounds went through this assay and about 2,900 (47%) were called active. So high a share suggests a set chosen from earlier hits. The list shows a part of the results. Unmarked numbers belong to inactive results. No stated cut-off is given here; in the data, active means inhibition above about 50%; inactive means the rest.

A short description of the assay: Mycobacterium tuberculosis growth inhibition, primary screen (AID 1259343). The note with it: inhibition: at 10 µM, stronger effect = higher value; outcome: 10 uM.
Usually inhibition stands for the change of the read-out against control, counted positive when it falls. Regarding `O=C1OCC(CO)(CO)N=C1NNc1ccc(Cl)cc1`, the inhibition is 81.8% (active). As for `CCN1CC(=Cc2cc(C)n(C3CC3)c2C)C(=O)C(=Cc2cc(C)n(C3CC3)c2C)C1`, the figure is 30.3%; as for `Fc1ccc(N2CCN(C[C@H]3CN4CC[C@H]3C[C@@H]4CNC(=S)Nc3ccc(-n4cccn4)cc3)CC2)cc1`, 95.6% (active); as for `CCn1c(O)c(C(C)=Nc2ccnn2C2CCCCC2)c(=O)n(CC)c1=S`, 100% (active). Then `CCCCCCCC(C)=NNc1nc2ccccc2s1`, with “inactive”; and `CCCNC(=O)C1(C)CCN(Cc2csc(-c3ccc(Cl)cc3)n2)C1` (configuration not stated), with 30.7%; and `N#Cc1c(F)cccc1NCc1csc(C2CC2)n1`, with 57.3% (active).

On to `CCc1nnc(NC(=O)C2CC2)s1`, for which the inhibition was 68.7% (active). On to `FC(F)(F)c1ccc(-c2cnnc(N3CCC(c4ccncc4)CC3)n2)cc1`, for which the inhibition was 37.4%. For `CC(=O)O[C@@H]1C[C@@]2(C)[C@H](c3ccoc3)C[C@H]3O[C@]32[C@]2(C)C(=O)C(O)=C3C(C)(C)C(=O)C=C[C@]3(C)C12` (some centres not stated), the inhibition was 94.8% (active). Then `Fc1ccccc1Cc1noc(CN2CCN(c3cccc(C(F)(F)F)c3)CC2)n1`, with 34.2%; and `c1ccc(Cn2nnc3c(SCc4cccnc4)ncnc32)cc1`, with -31.8%; and `C=CCN(C)C(=O)c1coc(COc2ccc3ccc(OC)cc3c2)n1`, with 65.1% (active). Take `c1ccc(CNc2nc(-c3ccccc3)nc3ccccc23)cc1`: the inhibition is -8.46%.

Take `O=c1[nH]c(O)c(N=Nc2ccc(SC(F)F)cc2)c(=O)[nH]1`: the inhibition is 84% (active).

Consider `O=C(CSc1ncnc2c1oc1ccccc12)Nc1ccc2c(c1)OCO2`, for which the inhibition was 47.2%. Then `Cn1nc(CC(=O)NC2CCC3CCCCC3C2)c2ccccc2c1=O` (configuration not stated), with 14.5%; and `CN(Cc1ccc(O)cc1)C(=O)C1=NOC(c2ccccc2)C1` (configuration not stated), with 66.5% (active); and `CCCCNC(=S)NNc1ncnc2sc(C)c(C)c12`, with 65.6% (active). As to `Cc1ccc(CN(C)CC(=O)Nc2cc(Cl)ccc2C#N)cc1`, the inhibition was -19.5%. As for `CNC(=O)NC(=O)COc1ccc(-c2ccccc2)cc1Cl`, the figure is 40.5%; as for `O=C(CSc1nnc2ccccn12)Nc1c(Cl)c(Cl)cc(Cl)c1Cl`, -1.75%; as for `O=C(c1ccccc1)C1CCCN(Cc2nc(COc3ccccc3)no2)C1` (configuration not stated), “inactive”. Then `COCc1[nH]n2c(=O)c(Cl)c(C)nc2c1-c1ccc(C)cc1`, with 98.7% (active); and `c1ccc2oc(-c3nnn(CC4CCCCO4)n3)cc2c1` (configuration not stated), with 91% (active). Then `CCCCCCCC1C(C#N)=C(N)SC(N)=C1C#N`, with 93.5% (active); and `Cc1cc(OCC(=O)NCc2ccc(-c3ccc(Br)cc3)o2)no1`, with 56.9% (active); and `O=C(c1ccc(Cl)cc1Cl)N1CCCC(OCc2ccccc2Cl)C1` (configuration not stated), with 20.5%. `CC1CC(C)CN(S(=O)(=O)NCc2cc3ccccc3[nH]2)C1` (configuration not stated): the inhibition is 27.9%.

As for `O=C(NC1CC1)N1CCN(Cc2ccc(-c3ccccc3F)s2)CC1`, the inhibition is 97.6% (active).

`O=C(COc1cccc(F)c1)N1CCC(c2ccc(O)cc2)CC1`: the inhibition was 39.3%. Then `CCc1ccc(NC(=O)CCn2cnc3c([nH]c4ccccc43)c2=O)cc1`, with 95.4% (active); and `CC1(C)CC(C=Cc2cccs2)=Nc2ccccc2S1`, with -37.6%; and `O=C(NC(=S)Nc1ccc(N2CCN(C(=O)c3ccccc3)CC2)cc1)c1ccco1`, with 99.1% (active). As for `Fc1ccc(C2C=C3Oc4ccccc4N=C3NN2)cc1` (configuration not stated), the figure is 92.6% (active).

Regarding `CCc1ccc(NC(=O)N2CCN(c3nc(-c4ccc(Cl)cc4)nc(C)c3C)CC2)cc1`, the inhibition was 28.1%. Then `CN(Cc1cccc(F)c1)C(=O)c1ccc(NC(=O)C2CC2)s1`, with -11.3%. In the case of `CC(Nc1ccc(C#N)cn1)c1ccccc1Br` (configuration not stated), the inhibition is 53% (active). Then `CC1CC1C(=O)NCc1ccc(Oc2ccc(F)cc2)cc1` (configuration not stated), with -11.6%. Then `Cc1cc(C)cc(Nc2ncc([N+](=O)[O-])cc2[N+](=O)[O-])c1`, with 92.8% (active); and `Cc1nc(N2CCCCC2)c2c3c(sc2n1)CC(C)CC3` (configuration not stated), with -32.2%; and `c1ccc2c(OCCCCCn3ccnc3)cccc2c1`, with 100% (active). Then `CCCCCCn1c(N2CCN(c3ccccc3)CC2)nc2c1c(=O)n(C)c(=O)n2C`, with 81.9% (active); and `CS(=O)c1c(Cl)cccc1NC(=O)N1CCN(c2ncc(Cl)cc2Cl)CC1` (configuration not stated), with -25.6%. As for `CCN(CC(=O)Nc1c(Cl)cccc1Cl)C(=O)CCn1c(=O)oc2cc(Cl)ccc21`, the inhibition was -5.97%. Then `CCN1C(=Cc2ccc3cc(C)ccc3[n+]2CC)Sc2ccccc21`, with 56.1% (active); and `O=c1[nH]n(-c2ccc([N+](=O)[O-])cc2)c(=O)c2ccccc12`, with 90% (active); and `Cc1cccc(N2CCC(=NC(N)=S)N2)c1`, with 33.7%. Consider `CN(Cc1ccc(Br)cc1)C(=O)Nc1ccc(F)c(F)c1F`, for which the inhibition is 44.5%. Then `CC(C)(C)c1nc(COc2cccc3c2CCCC3O)no1` (configuration not stated), with 5.49%. Then `O=C(CC1CCCCC1)NCc1ccn(-c2ccccc2F)n1`, with 25.1%. As for `O=C1NC(=NN=Cc2cccnc2)SC1Cc1ccc(SC(F)F)cc1` (configuration not stated), the figure is 35.2%.

Take `Fc1ccc(Nc2ccc3ccccc3n2)cc1Cl`: the inhibition is 22.7%. As for `CN=c1scc(-c2cccc(Br)c2)n1N=Cc1ccncc1`, the figure is 13.7%. For the compound `CC1Cc2cc(-c3cc(CO)no3)ccc2O1` (configuration not stated), the inhibition was -11.9%. As for `O=C(CCc1ccccc1)N1CCC(c2nc(-c3ccc(C(F)(F)F)cc3)no2)CC1`, the figure is 83.2% (active); as for `O=c1c2sccc2nc(SCCc2ccccn2)n1-c1ccccc1`, 12.8%. As for `Clc1ccccc1CSc1nnc(-c2ccc[nH]2)o1`, the figure is -6.43%; as for `CCc1cc(=O)[nH]c(-n2nc(C)cc2NC(=O)c2ccc(-c3ccccc3)cc2)n1`, 103% (active); as for `CCOC(=O)CC(=O)N1CCC(c2nc(-c3ccc(Cl)cc3)no2)CC1`, 57.3% (active). As for `COc1cccc(Oc2cncnc2-c2ccc(OC)cc2O)c1`, the figure is 76.5% (active); as for `Cc1ccc(CNC(=O)CN2CCc3sccc3C2C)cc1` (configuration not stated), 27%; as for `NC(CCc1ccccc1)c1csc(Nc2nccc(C(F)(F)F)n2)n1` (configuration not stated), 50.5% (active). Consider `CCOC(=O)c1ccccc1Nc1nnc(C(C)(C)C)c(=O)[nH]1`, for which the inhibition was 32.2%. Then `c1ccc2oc(CN3CCC(c4nc5ccccc5s4)CC3)nc2c1`, with -16%; and `CC(C)c1ccc(-n2[nH]nnc2=S)cc1`, with 70.6% (active); and `CN(CC(F)(F)C(F)F)S(=O)c1ccc2ccccc2c1` (configuration not stated), with 49%.

The values above are taken from PubChem BioAssay AID1259343 (VanderVen Lab, College of Veterinary Medicine, Cornell …, 2017).
